These results are taken from PubChem BioAssay.

Molecules are shown by their SMILES. Inconclusive results are not listed. Active and inactive are the calls of the source. Unless noted, the limit is not given here; nearly all actives have AC50 up to about 26 µM.

The nature of assay [1]: growth inhibition of DIPG glioma cells, dose response, cell-based, SU-DIPG-XVII, MIPE5.0, CellTiter-Glo, qHTS (AID 1347060).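 As to AC50: cells exposed to compound for 48 hours before viability readout.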 Conditions: SU-DIPG-XVII viability, CellTiter-Glo ATP luminescence.
Assay [2] in a line: growth inhibition of DIPG glioma cells, dose response, cell-based, SU-DIPG-XIII, MIPE4.0, CellTiter-Glo, qHTS (AID 1347061; cut-off not given, nearly all actives have AC50 up to about 37 µM;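 also: cells exposed to compound for 48 hours before readout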). Conditions: SU-DIPG-XIII viability, CellTiter-Glo ATP luminescence. In general terms: Cellular ATP, detected with luciferase, serves as a proxy for viable cell number.
Assay [3] can be described thus: growth inhibition of DIPG glioma cells, dose response, cell-based, SU-DIPG-IV, MIPE4.0, CellTiter-Glo, qHTS (AID 1347063; cut-off not given, nearly all actives have AC50 up to about 30 µM;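 also: compound exposure lasted 48 hours before the viability readout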). The following applies: SU-DIPG-IV viability, CellTiter-Glo ATP luminescence.
Assay [4] in a line: viability loss in pontine glioma line – cell-based, SU-DIPG-XXV, MIPE5.0, CellTiter-Glo, qHTS, dose response (AID 1347065).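 Also: cells exposed to compound for 48 hours before ATP readout.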 The following applies: CellTiter-Glo ATP luminescence.
A short description of assay [5]: JHH-DIPG-1 glioma cell viability, MIPE5.0 library, CellTiter-Glo luminescence, qHTS (AID 1347067).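 Also: cells exposed to compound for 48 hours before readout.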 The following applies: JHH-DIPG-1 glioma viability, CellTiter-Glo ATP luminescence.
Assay [6] is described as follows: SU-DIPG-VI glioma cell viability, MIPE4.0 library, CellTiter-Glo luminescence, qHTS (AID 1347066; cut-off not given, nearly all actives have AC50 up to about 30 µM;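 also: cells exposed to compound for 48 hours before readout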). The following applies: CellTiter-Glo ATP luminescence.
Assay [7] can be described thus: SU-DIPG-XXV glioma cell viability, MIPE5.0 library, qHTS (AID 1347068; cut-off not given, nearly all actives have IC50 up to about 30 µM). In general terms: Quantitative high-throughput screening tests each substance at several concentrations.
Assay [8] can be described thus: modifiers of HSF1 nuclear foci, imaging, Selleck Cancer Library (AID 1347162; in the data active = plate-normalised HSF1 focus index below about 0.46). The following applies: human cells, at 10 µM; SSMD: measured here: HSF1 foci SSMD mean; cell count: measured here: cell number; plate-normalised HSF1 focus index: stronger effect = lower value.
Assay [9] can be described thus: growth inhibition of DIPG glioma cells, dose response, cell-based, SU-DIPG-XIII, MIPE5.0, CellTiter-Glo, qHTS (AID 1347064; cut-off not given, nearly all actives have AC50 up to about 23 µM;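 as to AC50: cells exposed to compound for 48 hours before the viability read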). Conditions: SU-DIPG-XIII viability, CellTiter-Glo ATP luminescence.
Assay [10] in a line: sensitizers of A549 cells to miR-34 induction, primary screen, imaging, A549 dox-inducible miR-34, nuclei and caspase counts (AID 1347080;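 active = compounds whose cell count with miR-34 switched on is under 0.7 times the count with it off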). The following applies: A549 miR-34 inducible, Hoechst nuclei count, 48 h.
The nature of assay [11]: survival rescue of mitochondrial mutant cells in low glucose, primary screen, MELAS cybrids, Rieske KO mouse fibroblasts, CellTiter-Glo (AID 1508586;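 active = mean z-score across replicates of 1.96 or higher in either the MELAS or the Rieske mutant cell line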;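 also: z relative to plate mean and SD of compound and empty wells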).

What is called AC50 is the concentration giving half of the maximal activity seen. As to `CO[C@H]1C[C@@H]2CC[C@@H](C)[C@@](O)(O2)C(=O)C(=O)N2CCCC[C@H]2C(=O)O[C@H]([C@H](C)C[C@@H]2CC[C@@H](OP(C)(C)=O)[C@H](OC)C2)CC(=O)[C@H](C)/C=C(\C)[C@@H](O)[C@@H](OC)C(=O)[C@H](C)C[C@H](C)/C=C/C=C/C=C/1C`, the AC50 in assay [1] was 18.6 µM (active); in [3], 23.5 µM (active); in assay [4], 16.6 µM (active); in assay [5] it was 20.9 µM (active). In assay [2], the result was inactive.
For `CN[C@@H](C)C(=O)N[C@H]1CN(C(=O)CC(C)C)CC[C@H]2CC[C@@H](C(=O)NC(c3ccccc3)c3ccccc3)N2C1=O`, the call in assay [1], in assay [2], in assay [4], in assay [6], in assay [5] and in assay [7] was inactive. In addition, in assay [8], the SSMD was 2.71. Moreover, the cell count in [8] worked out at 7260. Also, in assay [8], the plate-normalised HSF1 focus index is 1.1 (inactive).
As to `COc1cc2ncnc(Nc3cccc(Br)c3)c2cc1OC`, the half-maximal activity concentration (AC50) in assay [1] is 2.09 µM (active); in assay [9] it was 14.8 µM (active); in [4] it was 16.6 µM (active); in [5], 20.9 µM (active). Besides, the result in assay [2] was inactive. This compound returned an SSMD in assay [8] of 2.47. In addition, the cell count in [8] was 7590. Also, in assay [8], the plate-normalised HSF1 focus index was 1.15 (inactive).
Regarding `Cc1nc(C(=O)NCC(=O)O)c(O)c2ccc(Oc3ccccc3)cc12`, the outcome in [1], in [2], in [9], in assay [4], in assay [6] and in [5] was inactive. For the same compound, the result in [7] was inactive. Also, the fold change is 0.947 (inactive) in assay [10] (stronger effect = lower value, cell number ratio, induced over uninduced) and 0.804 in [10] (measured here: relative caspase fold change +Dox/-Dox). In addition, the cell count was 6810 in assay [10] (measured here: total cells with miR-34 induction, stronger effect = lower value) and 7190 in [10] (measured here: total cells without miR-34 induction). In addition, the z-score in [11] (MELAS cybrid survival, CellTiter-Glo 48 h, stronger effect = higher value) was -0.0779 (inactive); in assay [11] (Rieske KO mouse fibroblast survival, CellTiter-Glo 72 h) it was 0.278.
For the compound `Nc1nc(=O)n([C@H]2C[C@H](O)[C@@H](CO)O2)cc1F`, the result in assay [1], in assay [2], in assay [3], in assay [4], in assay [6] and in assay [5] was inactive. For the same compound, the compound was called inactive in [7].
